Data: the supplement of paper PMC10849652
The full data set covers some 7,900 targets. This sample favours those with a hit. About 0.6% of all pairs of compound and target were hits. Values without a mark were called inactive.

target: ZW10 (UniProt O43264); assay: log2 fold change, soluble protein after heating vs DMSO (PISA); higher = thermal stabilisation; K562 cells, 10 uM, 30 min; active = over 0.2 and 3.5 SD of the protein, either way, in both replicates (recomputed)
Summary of the method: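 Aliquots of K562 cells (2×10^6 cells/mL) treated with 10 μM compound for 30 min were heated for 3 min over 48°C-58°C. After pooling and extraction in PBS with 0.5% NP-40 at 4°C, soluble protein from a 21,000xg, 90 min spin was quantified by TMTpro 16plex LC-MS/MS with channel sums equalised. Thermal stability is expressed against control samples, from duplicates, as a log2 fold change.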

Chain of ZW10 (O43264 whole entry, looked up): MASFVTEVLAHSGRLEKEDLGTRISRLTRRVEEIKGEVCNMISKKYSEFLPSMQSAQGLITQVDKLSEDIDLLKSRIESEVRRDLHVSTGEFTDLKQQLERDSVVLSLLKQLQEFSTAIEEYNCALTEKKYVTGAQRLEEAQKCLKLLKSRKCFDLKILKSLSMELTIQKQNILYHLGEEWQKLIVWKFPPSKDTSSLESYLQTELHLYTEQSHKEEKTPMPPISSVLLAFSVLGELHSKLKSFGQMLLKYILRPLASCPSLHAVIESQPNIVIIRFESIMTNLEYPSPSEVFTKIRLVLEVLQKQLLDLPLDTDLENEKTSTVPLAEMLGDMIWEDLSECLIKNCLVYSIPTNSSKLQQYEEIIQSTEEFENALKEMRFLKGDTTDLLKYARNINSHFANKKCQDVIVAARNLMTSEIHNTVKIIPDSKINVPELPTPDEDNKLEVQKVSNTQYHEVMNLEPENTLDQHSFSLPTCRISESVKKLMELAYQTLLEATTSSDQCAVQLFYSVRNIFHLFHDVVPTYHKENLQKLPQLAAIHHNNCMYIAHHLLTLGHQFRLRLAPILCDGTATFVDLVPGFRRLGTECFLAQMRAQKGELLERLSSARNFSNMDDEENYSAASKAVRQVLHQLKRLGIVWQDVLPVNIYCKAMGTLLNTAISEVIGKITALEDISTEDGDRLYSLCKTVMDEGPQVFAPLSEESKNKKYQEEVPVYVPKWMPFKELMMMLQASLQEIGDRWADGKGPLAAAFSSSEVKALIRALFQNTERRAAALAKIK

How did the log2 fold change turn out when `CCCCN(Cc1ccc(C(=O)NO)cc1)C(=O)Nc1ccccc1` [Nexturastat A] was run?
The log2 fold change was 0.093.

Which log2 fold change does the source give for `CC(C)C[C@@H](C=O)NC(=O)[C@H](CC(C)C)NC(=O)[C@H](CC(C)C)NC(=O)OCc1ccccc1` here?
The log2 fold change was 0.007.

For `Cc1cccc(-c2[nH]c(C(C)(C)C)nc2-c2ccc3nccnc3c2)n1`, which log2 fold change is on record?
Its log2 fold change is 0.006.

With `Cc1ccc(NC(=O)c2ccc(CN3CC[C@H](N(C)C)C3)c(C(F)(F)F)c2)cc1Nc1nccc(-c2cncnc2)n1` [bafetinib] as the compound, how does the log2 fold change read?
Its log2 fold change is 0.003.

With `CCN(CC)Cc1ccc2cc(COC(=O)Nc3ccc(C(=O)NO)cc3)ccc2c1` [givinostat] as the compound, how does the log2 fold change read?
Its log2 fold change is 0.096.

`Cc1ncc(-c2ccnc(Nc3ccc(S(C)(=O)=O)cc3)n2)n1C(C)C` was tested. Which log2 fold change did it give?
The log2 fold change was 0.

How did the log2 fold change turn out when `NC(=O)Nc1cc(-c2cccc(F)c2)sc1C(=O)N[C@H]1CCCNC1` was run?
The log2 fold change was -0.021.

For `O=C(O)c1ccc2c(c1)nc(Nc1cccc(Cl)c1)c1ccncc12` [silmitasertib], which log2 fold change is on record?
Its log2 fold change is 0.083.

How did the log2 fold change turn out when `Cn1cncc1[C@@](N)(c1ccc(Cl)cc1)c1ccc2c(c1)c(-c1cccc(Cl)c1)cc(=O)n2C` [tipifarnib] was run?
The log2 fold change was -0.087.

Which log2 fold change does the source give for `C[C@@H](Oc1cc(-c2cnn(C3CCNCC3)c2)cnc1N)c1c(Cl)ccc(F)c1Cl` [crizotinib] here?
The log2 fold change was -0.137.

`Cn1cc(-c2ccc3nnc(C(F)(F)c4ccc5ncccc5c4)n3n2)cn1` was tested. Which log2 fold change did it give?
The log2 fold change was -0.069.

Which log2 fold change does the source give for `CCN(CCCOc1ccc2c(Nc3cc(CC(=O)Nc4cccc(F)c4)[nH]n3)ncnc2c1)CCOP(=O)(O)O` [barasertib] here?
The log2 fold change was 0.055.

For `CNCc1ccc(-c2[nH]c3cc(F)cc4c3c2CCNC4=O)cc1` [rucaparib], which log2 fold change is on record?
Its log2 fold change is 0.128.

How did the log2 fold change turn out when `CCn1c(C(=O)N(C2CC2)C2CC2)cc2c3c(ncn3C)c(Nc3cc(C)n(C)n3)nc21` was run?
The log2 fold change was -0.06.

How did the log2 fold change turn out when `Cc1cccc(CC(=O)N2CCc3c2ccc(-c2cn(C)c4ncnc(N)c24)c3F)n1` was run?
Its log2 fold change is 0.034.

Which log2 fold change does the source give for `C=CC(=O)N1CCC[C@@H](n2nc(-c3ccc(Oc4ccccc4)cc3)c3c(N)ncnc32)C1` [ibrutinib] here?
Its log2 fold change is -0.007.

How did the log2 fold change turn out when `CC(C)(C)Cn1c(N)nc2ccc(-c3[nH]c(C(C)(C)C)nc3-c3ccc(F)cc3)nc21` [ralimetinib] was run?
The log2 fold change was 0.032.

For `C#Cc1cccc(Nc2ncnc3cc(OCCOC)c(OCCOC)cc23)c1` [erlotinib], which log2 fold change is on record?
The log2 fold change was 0.016.

For `O=C1c2ccccc2-c2n[nH]c3cccc1c23`, which log2 fold change is on record?
The log2 fold change was -0.031.

With `CN(CCOc1ccc(C[C@@H]2SC(=O)NC2=O)cc1)c1ccccn1` (racemic) [rosiglitazone] as the compound, how does the log2 fold change read?
The log2 fold change was 0.066.

For `c1cc(OCCN2CCCCC2)cc(-c2n[nH]c3ccc(-c4nnc[nH]4)cc23)c1`, which log2 fold change is on record?
Its log2 fold change is -0.016.

With `NC1(Cc2ccc(Cl)cc2)CCN(c2ncnc3[nH]ccc23)CC1` as the compound, how does the log2 fold change read?
Its log2 fold change is -0.062.

How did the log2 fold change turn out when `CNC(=O)c1ccccc1Nc1nc(Nc2ccc(N3CCOCC3)cc2OC)ncc1Cl` was run?
Its log2 fold change is 0.035.

Which log2 fold change does the source give for `C/C(=N\NC(=O)c1cccc(S(=O)(=O)N2CCOCC2)c1)c1cc(Cl)ccc1O` here?
Its log2 fold change is 0.075.

`Cc1cn(-c2cc(NC(=O)c3ccc(C)c(Nc4nccc(-c5cccnc5)n4)c3)cc(C(F)(F)F)c2)cn1` [nilotinib] was tested. Which log2 fold change did it give?
The log2 fold change was -0.088.

With `COc1cc2nc(-c3cc(F)ccc3O)nc(N[C@@H]3CNC[C@H]3C(C)(C)O)c2cc1OC` as the compound, how does the log2 fold change read?
The log2 fold change was 0.041.

`COc1cc2ncnc(Nc3ccc(F)c(Cl)c3)c2cc1OCCCN1CCOCC1` [gefitinib] was tested. Which log2 fold change did it give?
The log2 fold change was 0.135.

`CC1=C(C(=O)Nc2cc3cn[nH]c3cc2F)C(c2ccc(C(F)(F)F)cc2)CC(=O)N1` (stereo unspecified) was tested. Which log2 fold change did it give?
Its log2 fold change is -0.033.

`CCn1cc(-c2ccnc3[nH]c(-c4cccc(CN(C)C)c4)cc23)c(-c2ccc(NC(=O)N(C)C)cc2)n1` was tested. Which log2 fold change did it give?
The log2 fold change was 0.022.

`COc1cc(C(=O)O)ccc1NC(=O)[C@@H]1N[C@@H](CC(C)(C)C)[C@](C#N)(c2ccc(Cl)cc2F)[C@H]1c1cccc(Cl)c1F` [idasanutlin] was tested. Which log2 fold change did it give?
The log2 fold change was -0.035.

For `CN1CCC(CNc2ccc3ncc(-c4cccc(OC(F)(F)F)c4)n3n2)CC1`, which log2 fold change is on record?
Its log2 fold change is -0.108.
